Publication PMC5700166

The sequences below were run against T1, GST-Co-NF-kB (Capsaspora owczarzaki, UniProt F1ARL5 200-546) (assay: protein-binding microarray (PBM); PBM: ~300 nM protein, 6 mM HEPES pH 7.8, 80 mM KCl, 0.5 mM EDTA, 0.5 mM EGTA, 6% glycerol, 35 ng/ul poly-dIdC, 1% milk, 1 h, room temperature; Ap Aiptasia and Nv Nematostella (sea anemones) / Co Capsaspora / Aq Amphimedon (sponge) / Dm Drosophila / Hu human; RHD is the Rel homology domain; high values mean tight binding). Conditions: dsDNA, one strand shown.
T1 sequence: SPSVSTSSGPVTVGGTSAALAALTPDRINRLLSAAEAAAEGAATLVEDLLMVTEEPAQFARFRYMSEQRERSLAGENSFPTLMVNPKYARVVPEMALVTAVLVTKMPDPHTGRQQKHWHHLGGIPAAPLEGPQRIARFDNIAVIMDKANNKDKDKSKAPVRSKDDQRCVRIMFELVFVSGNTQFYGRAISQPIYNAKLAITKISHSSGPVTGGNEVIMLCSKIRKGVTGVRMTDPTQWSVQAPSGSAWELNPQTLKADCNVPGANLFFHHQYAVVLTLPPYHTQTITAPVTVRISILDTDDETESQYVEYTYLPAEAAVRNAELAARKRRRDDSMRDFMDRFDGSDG

Sequence	binding signal [z-score]
CCGATTAACATCAAGCGTTTCCCTGATGTTAATCGGGTCTTGATTCGCTTGACGCTGCTG	2.62
CCGATTAACATCAACTCGGGAAATGATGTTAATCGGGTCTTGATTCGCTTGACGCTGCTG	3.32
CCGATTAACATCAATTCCCGTACTGATGTTAATCGGGTCTTGATTCGCTTGACGCTGCTG	2.55
CCGATTAACATCAGGGGAGTGTATGATGTTAATCGGGTCTTGATTCGCTTGACGCTGCTG	3.2
CCGATTAACATCAGATTTCTCCCTGATGTTAATCGGGTCTTGATTCGCTTGACGCTGCTG	2.92
CCGATTAACATCACGGTGGGAAATGATGTTAATCGGGTCTTGATTCGCTTGACGCTGCTG	2.77
CCGATTAACATCATGGAGGGAGGTGATGTTAATCGGGTCTTGATTCGCTTGACGCTGCTG	1.14
CCGATTAACATCAATCGGGAAATTGATGTTAATCGGGTCTTGATTCGCTTGACGCTGCTG	2.19
CCGATTAACATCAACTTTCCCAGTGATGTTAATCGGGTCTTGATTCGCTTGACGCTGCTG	3.84
CCGATTAACATCATCTGGGAAAATGATGTTAATCGGGTCTTGATTCGCTTGACGCTGCTG	3.73
CCGATTAACATCAGGGAAAGGTATGATGTTAATCGGGTCTTGATTCGCTTGACGCTGCTG	2.67
CCGATTAACATCAAAGCATTCCCTGATGTTAATCGGGTCTTGATTCGCTTGACGCTGCTG	2.52
CCGATTAACATCATGTTGGGAAATGATGTTAATCGGGTCTTGATTCGCTTGACGCTGCTG	2.51
CCGATTAACATCAGGGAAAGGAATGATGTTAATCGGGTCTTGATTCGCTTGACGCTGCTG	1.48
CCGATTAACATCAACATGGGAATTGATGTTAATCGGGTCTTGATTCGCTTGACGCTGCTG	1.5
CCGATTAACATCAGGGAAAAGAATGATGTTAATCGGGTCTTGATTCGCTTGACGCTGCTG	2.97
CCGATTAACATCACCCAGTTCCCTGATGTTAATCGGGTCTTGATTCGCTTGACGCTGCTG	1.44
CCGATTAACATCAGACTGGGAAATGATGTTAATCGGGTCTTGATTCGCTTGACGCTGCTG	3.05
CCGATTAACATCACCTCTTTCCCTGATGTTAATCGGGTCTTGATTCGCTTGACGCTGCTG	3.61
CCGATTAACATCACCAGTTTCCCTGATGTTAATCGGGTCTTGATTCGCTTGACGCTGCTG	3.09
CCGATTAACATCATGGGGACGACTGATGTTAATCGGGTCTTGATTCGCTTGACGCTGCTG	2.39
CCGATTAACATCAGGGGTAGGTTTGATGTTAATCGGGTCTTGATTCGCTTGACGCTGCTG	3.22
CCGATTAACATCACCGCTTCCCTTGATGTTAATCGGGTCTTGATTCGCTTGACGCTGCTG	1.46
CCGATTAACATCACCTTGGGAAATGATGTTAATCGGGTCTTGATTCGCTTGACGCTGCTG	2.79
CCGATTAACATCACTCCCTAAAATGATGTTAATCGGGTCTTGATTCGCTTGACGCTGCTG	1.22
CCGATTAACATCAAGCCCCCCCCTGATGTTAATCGGGTCTTGATTCGCTTGACGCTGCTG	4.89
